For 11 compounds, growth inhibition results are on record in PubChem BioAssay (NCI).

About 79,000 compounds went through this panel and 15% of them were active in at least one assay; those are over-represented in the sample as a whole. Values without a mark were called inactive. The source made the active and inactive calls. Rule as the data show it: active = growth inhibition above about 70%; inactive = the rest.

Experiment [1] in a line: NCI Yeast Anticancer Drug Screen. Data for the rad50 strain (AID 155).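 Also: 0% = growth of vehicle-only cultures of the same strain.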 Conditions: S. cerevisiae rad50 strain growth inhibition, active compounds read high. Put shortly: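 Yeast carrying a defined DNA repair defect were exposed to test compounds, and growth was compared with vehicle-treated controls to give percent inhibition.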
Experiment [2] can be described thus: NCI Yeast Anticancer Drug Screen. Data for the mec2-1 strain (AID 157). The following applies: S. cerevisiae mec2-1 strain, active compounds read high. Put shortly: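 Vehicle-treated cultures served as reference for growth inhibition of compound-exposed mec2-1 yeast.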
Experiment [3] can be described thus: NCI Yeast Anticancer Drug Screen. Data for the sgs1 mgt1 strain (AID 161).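 Also: 0% = growth of cultures given vehicle only.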 Conditions: S. cerevisiae sgs1 mgt1 strain, active compounds read high. Put shortly: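 Inhibition of yeast growth, normalised to vehicle-treated controls, is reported for a strain bearing genetic alterations in DNA damage repair.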
Experiment [4] is described as follows: NCI Yeast Anticancer Drug Screen. Data for the cln2 rad14 strain (AID 165).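 Also: 0% = growth equal to vehicle treated cultures.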 The following applies: S. cerevisiae cln2 rad14 strain, active compounds read high. The method, boiled down:
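Each compound was tested on cln2 rad14 yeast. Inhibition of growth was calculated against vehicle-exposed controls.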

A short description of experiment [5]: NCI Yeast Anticancer Drug Screen. Data for the bub3 strain (AID 167). The following applies: S. cerevisiae bub3 mutant strain, active compounds read high. Put shortly: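 Compounds were applied to a genetically altered yeast strain carrying a cell-cycle control defect. Growth inhibition was scored against vehicle-treated controls.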
Experiment [6] can be described thus: NCI Yeast Anticancer Drug Screen. Data for the mlh1 rad18 strain (AID 175). Conditions: S. cerevisiae mlh1 rad18 strain growth inhibition, active compounds read high. Put shortly:
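Vehicle-treated cultures served as the reference for growth inhibition in a yeast strain carrying DNA damage repair alterations exposed to each compound.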

[7] abbreviates: at 5.0 µM (retest, dose inferred, filed as 0.5).
The mark [8] stands for this setting: at 50.0 µM (retest, dose inferred, filed as 5.0).

Consider `CN(C)c1ccc(/C=C(/C#N)c2ccc(Cl)cc2)cc1`, for which the growth inhibition is -16% in experiment [1] (setting [7]); -18% in experiment [1] (setting [8]); 3.45% in experiment [1] (at 50.0 µM); 0% in experiment [2] (setting [7]); 8% in experiment [2] (setting [8]); 13.2% in experiment [2] (at 50.0 µM). In addition, the growth inhibition in experiment [3] (setting [7]) is 3%; in experiment [3] (setting [8]) it was 15%; in experiment [3] (at 50.0 µM), -10.3%; in experiment [4] (setting [7]), 27%; in experiment [4] (setting [8]), -6%; in experiment [4] (at 50.0 µM), 64.4%. In addition, the growth inhibition was 6% in experiment [5] (setting [7]); -25% in experiment [5] (setting [8]); 7% in experiment [5] (at 50.0 µM); -17% in experiment [6] (setting [7]); -18% in experiment [6] (setting [8]); 5.5% in experiment [6] (at 50.0 µM).
With `O=c1ccc2c(COc3ccc(Cl)cc3Cl)c3ccc(O)cc3oc-2c1`, the growth inhibition in experiment [1] (setting [7]) was -4%; in experiment [1] (setting [8]), 15%; in experiment [1] (at 50.0 µM), 78.5% (active); in experiment [2] (setting [7]), -3%; in experiment [2] (setting [8]), -1%; in experiment [2] (at 50.0 µM) it was 45.8%. The growth inhibition is -2% in experiment [3] (setting [7]); 12% in experiment [3] (setting [8]); 73.9% (active) in experiment [3] (at 50.0 µM); 9% in experiment [4] (setting [7]); 12% in experiment [4] (setting [8]); 26.7% in experiment [4] (at 50.0 µM). Further, the growth inhibition was -4% in experiment [5] (setting [7]); 1% in experiment [5] (setting [8]); 25.1% in experiment [5] (at 50.0 µM); -6% in experiment [6] (setting [7]); 4% in experiment [6] (setting [8]); 60.1% in experiment [6] (at 50.0 µM).
As to `CCCCCC/C=C/C#CCCCCCCCC(=O)O`, the growth inhibition in experiment [1] (setting [7]) was 30%; in experiment [1] (setting [8]), 15%; in experiment [1] (at 50.0 µM), 5.5%; in experiment [2] (setting [7]), 21%; in experiment [2] (setting [8]), 11%; in experiment [2] (at 50.0 µM) it was 9.2%. Moreover, the growth inhibition in experiment [3] (setting [7]) was 33%; in experiment [3] (setting [8]), 37%; in experiment [3] (at 50.0 µM) it was 14%; in experiment [4] (setting [7]) it was 17%; in experiment [4] (setting [8]), 16%; in experiment [4] (at 50.0 µM), 11.8%. The growth inhibition in experiment [5] (setting [7]) is 19%; in experiment [5] (setting [8]), 3%; in experiment [5] (at 50.0 µM), 17.3%; in experiment [6] (setting [7]), 57%; in experiment [6] (setting [8]), 44%; in experiment [6] (at 50.0 µM) it was -88.8%.
Regarding `C[Si](C)c1cccc(Cl)c1`, the growth inhibition is 2% in experiment [1] (setting [7]); 5% in experiment [1] (setting [8]); 0.25% in experiment [1] (at 50.0 µM); 0% in experiment [2] (setting [7]); 4% in experiment [2] (setting [8]); 0.45% in experiment [2] (at 50.0 µM). In addition, the growth inhibition in experiment [3] (setting [7]) was -1%; in experiment [3] (setting [8]), -3%; in experiment [3] (at 50.0 µM), 6.9%; in experiment [4] (setting [7]) it was 8%; in experiment [4] (setting [8]), 6%; in experiment [4] (at 50.0 µM), 13.8%. Also, the growth inhibition in experiment [5] (setting [7]) is 1%; in experiment [5] (setting [8]), 0%; in experiment [5] (at 50.0 µM), 7.55%; in experiment [6] (setting [7]), -29%; in experiment [6] (setting [8]), 1%; in experiment [6] (at 50.0 µM) it was -0.75%.
On to `COc1ccc(C2c3cc4c(cc3OC(NCCO)C2C)OCO4)cc1` (stereo not drawn), for which the growth inhibition in experiment [1] (setting [7]) was -3%; in experiment [1] (setting [8]), 88% (active); in experiment [1] (at 50.0 µM), 89% (active); in experiment [2] (setting [7]), -43%; in experiment [2] (setting [8]) it was 86% (active); in experiment [2] (at 50.0 µM) it was 92.5% (active). Further, the growth inhibition in experiment [3] (setting [7]) was -50%; in experiment [3] (setting [8]) it was 82% (active); in experiment [3] (at 50.0 µM), 90.3% (active); in experiment [4] (setting [7]), 5%; in experiment [4] (setting [8]) it was 78% (active); in experiment [4] (at 50.0 µM), 92% (active). For the same compound, the growth inhibition in experiment [5] (setting [7]) is -24%; in experiment [5] (setting [8]), 95% (active); in experiment [5] (at 50.0 µM), 91.2% (active); in experiment [6] (setting [7]), -18%; in experiment [6] (setting [8]), 91% (active); in experiment [6] (at 50.0 µM), 88.2% (active).
Take `Oc1ccccc1C(c1cc2c(cc1O)OCO2)N1CCOCC1` (stereo not drawn): the growth inhibition in experiment [1] (setting [7]) was -23%; in experiment [1] (setting [8]) it was 99% (active); in experiment [1] (at 50.0 µM) it was 87.3% (active); in experiment [2] (setting [7]) it was -28%; in experiment [2] (setting [8]), 100% (active); in experiment [2] (at 50.0 µM), 88.7% (active). Moreover, the growth inhibition in experiment [3] (setting [7]) is -51%; in experiment [3] (setting [8]), 99% (active); in experiment [3] (at 50.0 µM) it was 89.8% (active); in experiment [4] (setting [7]), -12%; in experiment [4] (setting [8]), 99% (active); in experiment [4] (at 50.0 µM), 91% (active). The growth inhibition is -34% in experiment [5] (setting [7]); 99% (active) in experiment [5] (setting [8]); 91.3% (active) in experiment [5] (at 50.0 µM); 1% in experiment [6] (setting [7]); 99% (active) in experiment [6] (setting [8]); 91.9% (active) in experiment [6] (at 50.0 µM).
For the compound `COc1ccc(/C=C2\N=C(c3ccco3)OC2=O)cc1Br`, the growth inhibition in experiment [1] (setting [7]) was 16%; in experiment [1] (setting [8]), 2%; in experiment [1] (at 50.0 µM), -4.8%; in experiment [2] (setting [7]) it was -17%; in experiment [2] (setting [8]), -4%; in experiment [2] (at 50.0 µM), 5.85%. Further, the growth inhibition in experiment [3] (setting [7]) was -1%; in experiment [3] (setting [8]) it was 12%; in experiment [3] (at 50.0 µM), 11%; in experiment [4] (setting [7]), 30%; in experiment [4] (setting [8]), 22%; in experiment [4] (at 50.0 µM), 4.8%. The growth inhibition in experiment [5] (setting [7]) was 5%; in experiment [5] (setting [8]), 13%; in experiment [5] (at 50.0 µM) it was 27.1%; in experiment [6] (setting [7]), -7%; in experiment [6] (setting [8]), -32%; in experiment [6] (at 50.0 µM) it was 5.65%.
Regarding `O=c1cccc(C2CCc3cc(O)ccc3C2)[nH]1` (stereo not drawn), the growth inhibition in experiment [1] (setting [7]) was -5%; in experiment [1] (setting [8]) it was 3%; in experiment [1] (at 50.0 µM), -2.85%; in experiment [2] (setting [7]), 3%; in experiment [2] (setting [8]) it was 1%; in experiment [2] (at 50.0 µM), 3.35%. The growth inhibition in experiment [3] (setting [7]) was -3%; in experiment [3] (setting [8]) it was 4%; in experiment [3] (at 50.0 µM), -5.05%; in experiment [4] (setting [7]), 1%; in experiment [4] (setting [8]), -18%; in experiment [4] (at 50.0 µM), 22.6%. In addition, the growth inhibition in experiment [5] (setting [7]) is -3%; in experiment [5] (setting [8]) it was -11%; in experiment [5] (at 50.0 µM), -11.3%; in experiment [6] (setting [7]), -6%; in experiment [6] (setting [8]), 5%; in experiment [6] (at 50.0 µM) it was 13.2%.
For `O=NN(CCCl)C(=O)NCCSSCCNC(=O)N(CCCl)N=O` (tested in a mixture with another compound), the growth inhibition is 29% in experiment [1] (setting [7]); 62% in experiment [1] (setting [8]); 36.1% in experiment [1] (at 50.0 µM); 20% in experiment [2] (setting [7]); 39% in experiment [2] (setting [8]); 38.6% in experiment [2] (at 50.0 µM). The growth inhibition is 40% in experiment [3] (setting [7]); 77% (active) in experiment [3] (setting [8]); 59.1% in experiment [3] (at 50.0 µM); 14% in experiment [4] (setting [7]); 29% in experiment [4] (setting [8]); 21.6% in experiment [4] (at 50.0 µM). Further, the growth inhibition is 30% in experiment [5] (setting [7]); 38% in experiment [5] (setting [8]); 14.2% in experiment [5] (at 50.0 µM); 73% (active) in experiment [6] (setting [7]); 96% (active) in experiment [6] (setting [8]); 72.1% (active) in experiment [6] (at 50.0 µM).
On to `CCc1[nH]c2ccccc2c1N1C(=O)CC2(CCN(Cc3ccccc3)CC2)CC1=O`, for which the growth inhibition in experiment [1] (setting [7]) was -4%; in experiment [1] (setting [8]) it was 1%; in experiment [1] (at 50.0 µM) it was 32.1%; in experiment [2] (setting [7]) it was 1%; in experiment [2] (setting [8]), 25%; in experiment [2] (at 50.0 µM) it was 6.25%. The growth inhibition in experiment [3] (setting [7]) was -75%; in experiment [3] (setting [8]) it was 23%; in experiment [3] (at 50.0 µM) it was 32.4%; in experiment [4] (setting [7]), -1%; in experiment [4] (setting [8]), 2%; in experiment [4] (at 50.0 µM) it was 3.7%. Moreover, the growth inhibition in experiment [5] (setting [7]) was -6%; in experiment [5] (setting [8]), 8%; in experiment [5] (at 50.0 µM), 35.5%; in experiment [6] (setting [7]) it was -6%; in experiment [6] (setting [8]) it was 10%; in experiment [6] (at 50.0 µM) it was 19.7%.
With `O=C(O)CCC(=O)NNc1ccccc1`, the growth inhibition in experiment [1] (setting [7]) is 8%; in experiment [1] (setting [8]), 68%; in experiment [1] (at 50.0 µM) it was 57.9%; in experiment [2] (setting [7]), -1%; in experiment [2] (setting [8]), 66%; in experiment [2] (at 50.0 µM) it was 85.9% (active). For the same compound, the growth inhibition in experiment [3] (setting [7]) was 12%; in experiment [3] (setting [8]), 58%; in experiment [3] (at 50.0 µM), 61.9%; in experiment [4] (setting [7]) it was 8%; in experiment [4] (setting [8]), 81% (active); in experiment [4] (at 50.0 µM), 83.2% (active). The growth inhibition was 14% in experiment [5] (setting [7]); 91% (active) in experiment [5] (setting [8]); 90.3% (active) in experiment [5] (at 50.0 µM); 20% in experiment [6] (setting [7]); 94% (active) in experiment [6] (setting [8]); 86.1% (active) in experiment [6] (at 50.0 µM).
